# Results filed as inconclusive are left out. Activity calls are given as the source filed them. The calls were made as follows: active = hit-call score of the fitted dose curve at least 0.9, where 1 is the maximum; inconclusive = response in the unintended direction; inactive = score below 0.9.
# Assay: Tanguay_ZF_120hpf_AXIS_legacy: (Legacy) Oregon State University Tanguay Lab 120 Hour Post-fertilization zebrafish Assay for Body Axis Malformation (AID 2283635);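 as to AC50: potency for an increased fraction of larvae scored with body axis malformation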
# Protocol: Tanguay_ZF_120hpf_legacy is a whole embryo, multiplexed endpoint assay using zebrafish larvae exposed for 120 hours post fertilization on a 96-well plate.Tanguay_ZF_120hpf_AXIS_legacy is one of one assay component(s) measured or calculated from the Tanguay_ZF_120hpf_legacy assay. It is designed to make measurements of zebrafish development as detected with brightfield microscopy of developing zebrafish embryos.Data from the assay component Tanguay_ZF_120hpf_AXIS_legacy was analyzed into 1 assay endpoints. This assay endpoint, Tanguay_ZF_120hpf_AXIS_legacy, was analyzed in the positive analysis fitting direction relative to DMSO as the negative control and baseline of activity. Using a type of morphology reporter, gain-of-signal activity can be used to understand changes in developmentals as they relate to the whole embryo. To generalize the intended target to other relatable targets, this assay endpoint is annotated to the zebrafish development intended target family, where the subfamily is body axis morphogenesis.
# Zebrafish husbandry: Tropical 5D wild-type adult zebrafish were housed in at an approximate density of 1000 per 100 gallon tank at the Sinnhuber Aquatic Research Laboratory, Oregon State University, Corvallis, OR. Each tank was kept at standard laboratory conditions of 28C on a 14-h light/10-h dark photoperiod in fish water consisting of reverse osmosis water supplemented with a commercially available salt (Instant Ocean). Spawning funnels were placed into the tanks the night prior, and embryos were collected and staged. To increase bioavailability, the chorion was enzymatically removed using pronase (63.6mg/ml, >/= 3.5U/mg, Sigma-Aldrich: P5147) at 4 hours post fertilization (hpf) using a custom automated dechorionator.Chemical exposures: Six hpf dechorionated embryos were placed 1 embryo per well in a 96-well plate prefilled with 90 ul of EM using automated embryo placement systems (AEPS). Ten microliters of each row of dilution plate 2 was added to 2 exposure plates. The final DMSO concentration used was 0.64% (vol/vol). Thirty-two embryos were also exposed to 5uM trimethyltin chloride (positive control). Plates were sealed to prevent evaporation and foil covered to reduce light exposure and kept in a 28C incubator. Embryos were statically exposed until 120 hpf. At 24 hpf, embryos were assessed for photomotor response using a custom photomotor response analysis tool (PRAT) and for developmental toxicity endpoints (MO24: mortality at 24 hpf, DP: developmental progression, SM: spontaneous movement, and NC: notochord distortion). At 120 hpf, locomotor activity was measured using Viewpoint Zebralab and assessed for 18 endpoints. Zebrafish acquisition and analysis program (ZAAP), a custom program designed to inventory, acquire, and manage zebrafish data, was used to collect developmental endpoints as either present or absent (i.e., binary responses were recorded). If mortality occurred for an embryo (at either 24 or 120 hpf), the non-mortality endpoints were not measured.
SMILES,outcome,AC50
CC(=O)[O][Hg][c]1ccccc1,inactive,–
CCN1CCC2(CC1)COc1cc3c(cc12)N(C(=O)c1ccc(-c2ccc(-c4nnc(C)o4)cc2C)cc1)CC3,inactive,–
O=C(O)C(Cl)(Cl)Cl,inactive,–
CC12CC1(C)C(=O)N(c1cc(Cl)cc(Cl)c1)C2=O (centres undefined),inactive,–
ClC1(Cl)C2(Cl)C3(Cl)C4(Cl)C(Cl)(Cl)C5(Cl)C3(Cl)C1(Cl)C5(Cl)C24Cl (centres undefined),inactive,–
Oc1cccc2cccnc12,inactive,–
ClCC(Cl)CCl,inactive,–
C=C(C)C(=O)[O][Sn]([CH2]CCC)([CH2]CCC)[CH2]CCC,inactive,–
CCC(=O)C(CC(C)N(C)C)(c1ccccc1)c1ccccc1 (centres undefined),–,31.3 µM (active)
C[C@]12CCC(=O)C[C@@H]1CC[C@@H]1[C@@H]2CC[C@]2(C)[C@@H](O)CC[C@@H]12,inactive,–
CC(C)(C)c1cc(O)ccc1O,inactive,–
C[C@@H]1C[C@@H]([C@H](O)CC2CC(=O)NC(=O)C2)C(=O)[C@@H](C)C1,inactive,–
CC(C)(OO)c1ccccc1,inactive,–
O=C(Nc1ccc2[nH]ccc2c1)c1cc2cc(F)ccc2n1Cc1cccc(F)c1,inactive,–
CCOP(=S)(OCC)Oc1nc(Cl)c(Cl)cc1Cl,inactive,–
O=C1C2(Cl)C3(Cl)C4(Cl)C(Cl)(Cl)C5(Cl)C3(Cl)C1(Cl)C5(Cl)C24Cl (centres undefined),–,6.6 µM (active)
O=C(O)C(F)(F)C(F)(F)C(F)(F)C(F)(F)C(F)(F)C(F)(F)F,inactive,–
CCC(C)(C)c1ccc(O)c(C(C)(C)CC)c1,inactive,–
CCOP(=S)(OCC)SCSP(=S)(OCC)OCC,inactive,–
COc1cc(-c2ccc(N)c(OC)c2)ccc1N,inactive,–
CC(C)(C)CC(C)(C)c1ccc(O)cc1,inactive,–
CCCCCCCCc1ccc(O)cc1,inactive,–
O=c1[nH]c(=O)[nH]c(=O)[nH]1,inactive,–
C=CC(=O)OCCCCCC(C)C,inactive,–

# From PubChem BioAssay (EPA / NIEHS)
